From PubChem BioAssay (Tox21) come the findings set out here.

Structures are written as SMILES. Inconclusive results are not listed. Entries that show only a call come without a potency. A structure can be active in one record and inactive in another. The source made the active and inactive calls. The call rests on the fitted dose curve.

Chain of Acetylcholinesterase (Homo sapiens) (P22303 whole entry, looked up): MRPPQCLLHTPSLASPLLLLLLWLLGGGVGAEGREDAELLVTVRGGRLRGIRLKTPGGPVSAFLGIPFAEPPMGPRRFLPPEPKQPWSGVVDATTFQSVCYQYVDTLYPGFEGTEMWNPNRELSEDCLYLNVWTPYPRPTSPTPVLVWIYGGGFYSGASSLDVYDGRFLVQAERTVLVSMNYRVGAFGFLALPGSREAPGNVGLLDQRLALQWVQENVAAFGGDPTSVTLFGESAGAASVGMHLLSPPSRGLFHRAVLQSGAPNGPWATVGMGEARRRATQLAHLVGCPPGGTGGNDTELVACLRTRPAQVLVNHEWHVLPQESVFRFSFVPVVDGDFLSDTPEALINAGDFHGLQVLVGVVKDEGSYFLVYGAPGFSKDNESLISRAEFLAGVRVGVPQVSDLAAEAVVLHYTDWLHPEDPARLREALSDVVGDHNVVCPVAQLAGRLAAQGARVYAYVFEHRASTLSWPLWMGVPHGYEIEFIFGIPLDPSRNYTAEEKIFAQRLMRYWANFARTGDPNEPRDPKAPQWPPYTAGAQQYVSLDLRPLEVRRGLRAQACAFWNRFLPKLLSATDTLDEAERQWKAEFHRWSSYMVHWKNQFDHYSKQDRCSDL

One assay addresses Acetylcholinesterase (Homo sapiens) (UniProt P22303). In words: Acetylcholinesterase (AChE) small molecule antagonists: colormetric cell-based qHTS assay (AID 1347395). Further: nearly all actives have a fitted effect of over 30% in size. Further: potency means the concentration at half of the fitted maximal effect. Particulars: SH-SY5Y cells AChE activity, colorimetric (Ellman); series mostly up to 115 µM. Put shortly: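 Homogeneous whole-cell format. SH-SY5Y cells seeded overnight, dosed with compound (30 min, 37 C, 5% CO2), then given DTNB/acetylthiocholine cocktail for 90 min at 37 C; colorimetric signal.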
Regarding `CCCCCCCCCCCCCCNCCO`, the Potency result was “inactive”.
For `COc1ccccc1NC(=O)CC(C)=O`, the Potency entry was “inactive”.
Consider `CCCCCCCCOc1ccc(C(=O)c2ccccc2)c(O)c1`, for which the Potency result is “inactive”.
Take `NNC(=O)c1cccc(C(=O)NN)c1`: the Potency result is “inactive”.
With `Brc1nc2ccccc2s1`, the Potency result was “inactive”.
Still for that read-out and setting: to `c1cc[nH]c1` belongs “inactive”; to `CCCN(CCC)C(=O)C(CCC(=O)OCCCN1CCN(CCOC(=O)Cc2c(C)n(C(=O)c3ccc(Cl)cc3)c3ccc(OC)cc23)CC1)NC(=O)c1ccccc1` (stereo not given), “inactive”; to `CCCCC(CC)CN1CN(CC(CC)CCCC)CC(C)(N)C1` (stereo not given), “inactive”.
Regarding `O=[N+]([O-])c1cccc(C(F)(F)F)c1`, the Potency entry is “inactive”.
Take `CC(C)C(=O)OCCOc1ccccc1`: the Potency entry was “inactive”.
For `CCC(C)(C)C1CCC(OC)CC1` (stereo not given), the Potency result was “inactive”.
`Nc1[nH]c(=O)ncc1F`: the Potency result was “inactive”.
As for `Oc1ccc(O)c2c(O)cccc12`, the Potency entry was “inactive”.
For the compound `C[C@](N)(Cc1ccc(O)c(O)c1)C(=O)O`, the Potency result is “inactive”.
The same measure, in the same setting: to `CC(C)(C)C(=O)NCCCC(=O)O` belongs “inactive”; to `c1ccc(Nc2cccc3ccccc23)cc1`, “inactive”.
In the case of `O=CN(CCO)CCO`, the Potency entry is “inactive”.
As to `CCN(CCO)c1cccc(C)c1`, the Potency entry was “inactive”.
Turning to `NCc1cccc(CN)c1`, the Potency result is “inactive”.
As for `COC(=O)Nc1nc2ccc(S(=O)c3ccccc3)cc2[nH]1` (stereo not given), the Potency entry was “inactive”.
Turning to `O=C(O)c1cc(-c2ccccc2)nc2ccccc12`, the Potency entry was “inactive”.
With `CC1CC(C)C(=O)C1=O` (stereo not given), the Potency entry is “inactive”.
As for `CCCC(C)C(=O)OCC` (stereo not given), the Potency result is “inactive”.
As to `CNC[C@H](O)[C@@H](O)[C@H](O)[C@H](O)CO`, the Potency entry was “inactive”.
In the case of `CC1(C)OC(=O)NC1=O`, the Potency entry was “inactive”.
The same measure, in the same setting: to `CC(C)CCCCCCc1ccc(OCCOCCO)cc1` belongs “inactive”; to `[Cl][Dy]([Cl])[Cl]`, “inactive”; to `CC(C)(C)NC(N)=O`, “inactive”.
Turning to `CCn1cc(C(=O)O)c(=O)c2cc(F)c(N3CCNC(C)C3)c(F)c21` (stereo not given), the Potency result was “inactive”.
Take `NS(=O)(=O)c1ccc(NC(=O)CCC(=O)O)cc1`: the Potency result was “inactive”.
`Cc1c(N(C)C)c(=O)n(-c2ccccc2)n1C`: the Potency entry was “inactive”.
In the case of `COc1cc([N+](=O)[O-])ccc1N`, the Potency result was “inactive”.
On to `O=C(NO)C1(NS(=O)(=O)c2ccc(Oc3ccc(F)cc3)cc2)CCOCC1`, for which the Potency entry was “inactive”.
With `NC(=O)N1c2ccccc2C=Cc2ccccc21`, the Potency is 35.4 µM (active) and inactive.
In the case of `CC1(C)C(O)C(C)(C)C1O` (stereo not given), the Potency entry was “inactive”.
On the same count and under the same terms, in the case of `OCCN1CCN(CCO)CC1` it was “inactive”.
With `CNCCCC12CCC(c3ccccc31)c1ccccc12`, the Potency result was “inactive”.
For the compound `ClCCl`, the Potency result is “inactive”.
As to `C=COCC(C)C`, the Potency entry is “inactive”.
Same read-out and setting: to `N/C(=N\N=C\c1ccc(Cl)cc1)N/N=C/c1ccc(Cl)cc1` belongs “inactive”.

The target is the same in a further assay. In words: Acetylcholinesterase (AChE) small molecule antagonists: enzyme-based qHTS assay (AID 1347397). Further: nearly all actives have a fitted effect of over 55% in size. Particulars: Potency: AChE enzyme activity inhibition; outcome: AChE enzyme activity inhibition; series mostly up to 115 µM. Summed up: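 Colorimetric DTNB read-out of thiocholine released from acetylthiocholine by recombinant human AChE (50 mU/mL as dispensed). Compounds were preincubated 30 min at RT before substrate/DTNB addition, with a 10 min RT reaction.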
(qHTS replaces the single test concentration by a dilution series.)
For `CCCCCCCCCCCCCCNCCO`, the Potency result was “inactive”.
On to `COc1ccccc1NC(=O)CC(C)=O`, for which the Potency entry was “inactive”.
Turning to `CCCCCCCCOc1ccc(C(=O)c2ccccc2)c(O)c1`, the Potency entry was “inactive”.
The same measure, in the same setting: in the case of `NNC(=O)c1cccc(C(=O)NN)c1` it was “inactive”; in that of `Brc1nc2ccccc2s1`, “inactive”; in that of `c1cc[nH]c1`, “inactive”.
As to `CCCN(CCC)C(=O)C(CCC(=O)OCCCN1CCN(CCOC(=O)Cc2c(C)n(C(=O)c3ccc(Cl)cc3)c3ccc(OC)cc23)CC1)NC(=O)c1ccccc1` (stereo not given), the Potency entry is “inactive”.
On to `CCCCC(CC)CN1CN(CC(CC)CCCC)CC(C)(N)C1` (stereo not given), for which the Potency result is “inactive”.
Take `O=[N+]([O-])c1cccc(C(F)(F)F)c1`: the Potency result is “inactive”.
Same read-out and setting: in the case of `CC(C)C(=O)OCCOc1ccccc1` it was “inactive”.
Same read-out and setting: to `CCC(C)(C)C1CCC(OC)CC1` (stereo not given) belongs “inactive”; to `Nc1[nH]c(=O)ncc1F`, “inactive”; to `Oc1ccc(O)c2c(O)cccc12`, “inactive”.
`C[C@](N)(Cc1ccc(O)c(O)c1)C(=O)O`: the Potency entry is “inactive”.
Same read-out and setting: in the case of `CC(C)(C)C(=O)NCCCC(=O)O` it was “inactive”; in that of `c1ccc(Nc2cccc3ccccc23)cc1`, “inactive”; in that of `O=CN(CCO)CCO`, “inactive”.
`CCN(CCO)c1cccc(C)c1`: the Potency entry is “inactive”.
For the compound `NCc1cccc(CN)c1`, the Potency entry is “inactive”.
Consider `COC(=O)Nc1nc2ccc(S(=O)c3ccccc3)cc2[nH]1` (stereo not given), for which the Potency entry was “inactive”.
For the compound `O=C(O)c1cc(-c2ccccc2)nc2ccccc12`, the Potency entry is “inactive”.
In the case of `CC1CC(C)C(=O)C1=O` (stereo not given), the Potency entry was “inactive”.
With `CCCC(C)C(=O)OCC` (stereo not given), the Potency result was “inactive”.
For the compound `CNC[C@H](O)[C@@H](O)[C@H](O)[C@H](O)CO`, the Potency result is “inactive”.
`CC1(C)OC(=O)NC1=O`: the Potency entry is “inactive”.
On the same count and under the same terms, to `CC(C)CCCCCCc1ccc(OCCOCCO)cc1` belongs “inactive”.
In the case of `[Cl][Dy]([Cl])[Cl]`, the Potency entry is “inactive”.
Take `CC(C)(C)NC(N)=O`: the Potency result was “inactive”.
As for `CCn1cc(C(=O)O)c(=O)c2cc(F)c(N3CCNC(C)C3)c(F)c21` (stereo not given), the Potency result is “inactive”.
For `NS(=O)(=O)c1ccc(NC(=O)CCC(=O)O)cc1`, the Potency result was “inactive”.
For `Cc1c(N(C)C)c(=O)n(-c2ccccc2)n1C`, the Potency entry is “inactive”.
`COc1cc([N+](=O)[O-])ccc1N`: the Potency result is “inactive”.
As for `O=C(NO)C1(NS(=O)(=O)c2ccc(Oc3ccc(F)cc3)cc2)CCOCC1`, the Potency result is “inactive”.
As to `NC(=O)N1c2ccccc2C=Cc2ccccc21`, the Potency result was “inactive”.
On the same count and under the same terms, in the case of `CC1(C)C(O)C(C)(C)C1O` (stereo not given) it was “inactive”.
Still for that read-out and setting: to `OCCN1CCN(CCO)CC1` belongs “inactive”.
On to `CNCCCC12CCC(c3ccccc31)c1ccccc12`, for which the Potency entry is “inactive”.
For `ClCCl`, the Potency result is “inactive”.
Take `C=COCC(C)C`: the Potency entry was “inactive”.
For `N/C(=N\N=C\c1ccc(Cl)cc1)N/N=C/c1ccc(Cl)cc1`, the Potency result is “inactive”.
